The campaign covered roughly 310,000 compounds. About 2,200 (0.71%) showed an effect of 50% or more. The effect is printed as a negative number. Only a selection was taken, and strong results are over-represented in it overall.
Target: human ether-à-go-go-related gene (hERG) potassium channel (human, UniProt Q12809)
Assay: primary screen, population patch clamp on CHO cells stably expressing hERG; higher = less effect of the substance

Chain of human ether-à-go-go-related gene (hERG) potassium channel (Q12809 whole entry, looked up): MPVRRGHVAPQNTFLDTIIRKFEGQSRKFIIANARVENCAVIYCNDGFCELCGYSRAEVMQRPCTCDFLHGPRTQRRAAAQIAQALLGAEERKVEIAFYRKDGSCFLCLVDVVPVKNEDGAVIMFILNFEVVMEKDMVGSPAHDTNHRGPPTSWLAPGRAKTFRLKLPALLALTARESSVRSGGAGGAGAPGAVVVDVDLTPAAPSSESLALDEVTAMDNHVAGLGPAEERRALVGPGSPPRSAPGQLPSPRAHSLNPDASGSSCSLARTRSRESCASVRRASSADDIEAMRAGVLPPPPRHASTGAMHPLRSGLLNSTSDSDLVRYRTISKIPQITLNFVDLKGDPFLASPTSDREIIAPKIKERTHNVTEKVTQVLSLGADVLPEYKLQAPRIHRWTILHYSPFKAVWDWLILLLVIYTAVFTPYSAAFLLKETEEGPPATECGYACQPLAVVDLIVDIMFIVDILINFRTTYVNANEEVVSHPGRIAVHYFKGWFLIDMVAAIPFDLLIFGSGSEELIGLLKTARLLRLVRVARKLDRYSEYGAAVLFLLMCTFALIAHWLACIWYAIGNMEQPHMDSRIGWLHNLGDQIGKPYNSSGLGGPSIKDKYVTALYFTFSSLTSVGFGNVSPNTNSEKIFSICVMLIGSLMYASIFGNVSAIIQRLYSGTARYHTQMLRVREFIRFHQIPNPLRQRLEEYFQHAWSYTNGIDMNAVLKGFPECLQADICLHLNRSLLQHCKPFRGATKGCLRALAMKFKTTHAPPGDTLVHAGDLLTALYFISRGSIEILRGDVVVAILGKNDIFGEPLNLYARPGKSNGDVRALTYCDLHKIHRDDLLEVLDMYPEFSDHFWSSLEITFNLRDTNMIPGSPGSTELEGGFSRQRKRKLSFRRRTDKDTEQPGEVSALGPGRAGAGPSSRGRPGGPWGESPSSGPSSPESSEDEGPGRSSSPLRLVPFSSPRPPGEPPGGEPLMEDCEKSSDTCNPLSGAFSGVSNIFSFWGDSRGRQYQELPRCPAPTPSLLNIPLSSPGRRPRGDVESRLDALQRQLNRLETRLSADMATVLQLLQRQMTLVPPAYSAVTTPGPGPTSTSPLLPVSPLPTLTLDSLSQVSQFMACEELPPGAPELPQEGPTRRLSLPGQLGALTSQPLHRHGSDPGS

Structure (SMILES) | hERG current change (%, negative = inhibition) at 1uM [%]
CCCn1c2ccccc2c2cnn(CC(=O)NCCN(C)C)c(=O)c21 | -12.5
Cc1oc(-c2ccccc2F)nc1CN1CCC(C(=O)NCc2ccco2)CC1 | -9.53
O=C(CCN1CCN(c2ccccc2F)CC1)Nc1ccccc1Cl | 7.43
CN(CCNC(=O)C1CCC(=O)N(Cc2ccc(Cl)cc2)C1)CCc1ccccc1 (centres unmarked) | -50.5
CCc1ccc2[nH]c(=O)c(CN(CCN(C)C)C(=O)Nc3ccccc3OC)cc2c1 | -41.4
COc1cccc(OC)c1OCCCCN1CCC(Cc2ccccc2)CC1.O=C(O)C(=O)O | -78.6
O=C(Nc1cccc2ccccc12)/C(=C\c1cccc([N+](=O)[O-])c1)NC(=O)c1cccs1 | -67.7
Cc1ccc(Cn2cccc(NC(=O)CCC3CCCC3)c2=O)cc1 | 1.91
C/C=C\C(=O)Nc1cccc(C2=NOC3(C2)C[C@@H](C(N)=O)N(C(=O)c2ccccc2)C3)c1 (some centres unmarked) | 11.6
CCC(NS(=O)(=O)c1ccc(C)cc1)C(=O)Nc1ccc(NC(C)=O)cc1 (centres unmarked) | -1.54
O=C(Cn1ncc2c1-c1ccccc1OC2)N1CCN(Cc2ccccc2)CC1 | -58
COc1ccc(N2CCN(CCC(=O)c3ccc4ccccc4c3)CC2)cc1 | 11.4
CCN1CCN(CCCNC(=O)CCC(=O)N2CCOc3ccc(Cl)cc32)CC1 | 6.48
Cc1nnc(NC(=O)CSc2nnc(CC(=O)Nc3ccccc3C)n2C)s1 | 17.4
COC(=O)CCCNS(=O)(=O)c1ccc2ccccc2c1 | 10.7
Cc1ccc(C(=O)Nc2cnc3ccccc3c2)cc1 | 6.66
CCOC(=O)C1CCN(C(C)C(=O)c2c(C)[nH]c3cc(C)ccc23)CC1 (centres unmarked) | -66.9
Cc1nc2ccccc2nc(C)c1=NOCc1ccc(Cl)cc1Cl | 0.014
CCN(CC)CCNCC(=O)Nc1ccc(Cl)cc1C(=O)c1ccccc1.O=C(O)C(=O)O | -84.2
Cc1ccc(CNC(=O)c2cc3c(=O)n4ccccc4nc3n(Cc3ccco3)c2=N)cc1 | -38.1
Cc1cc(Cl)ccc1OCCCC(=O)N1CCN(C)CC1 | 0.322
O=C(CSc1nc2ccccc2c(=O)n1CC1CCCO1)NCc1ccc2c(c1)OCO2 (centres unmarked) | 9.71
O=C(CSc1ccc(-c2cccnc2)nn1)N1CCCCC1 | 14.1

Structure (SMILES) | hERG current change (%, negative = inhibition) at 1uM [%]
Cc1cc(O)c(C(=O)/C=C/c2ccccc2O)c(=O)o1 | 8.29
COC(=O)Cc1c(O)ccn(Cc2ccccc2OC)c1=O | 10.5
CN(C)C(=S)NC(=NCc1ccc([N+](=O)[O-])cc1)c1ccccc1 | -60.3
Cc1cc(Cl)cc(Cl)c1CNc1c([N+](=O)[O-])c(=O)oc2ccccc12 | 7.59
CCCCCc1cc(=O)oc2c(C(CCN3CCCCC3)c3cc(OC)c(OC)c(OC)c3)c(OC)cc(OC)c12 (centres unmarked) | -10.6
O=C(CSc1nc2c(sc3ccccc32)c(=O)n1CCCN1CCOCC1)NCC1CCCO1 (centres unmarked) | 2.38
COc1ccc(CN2CCN(CCCc3ccccc3)C(CCO)C2)c(OC)c1 (centres unmarked) | -39.7
NC(=O)NC(c1ccc(Cl)cc1)c1ccccc1Cl (centres unmarked) | 7.43
COc1ccccc1CCC(=O)Nc1nc2ccccc2[nH]1 | 18.7
Cc1cc(=O)[nH]c(/N=C(\N)Nc2ccc(SC(F)F)cc2)n1 | 1.96
c1ccc(-c2nnc3sc(-c4csc5c4CCCC5)nn23)cc1 | 4.3
CCN(CC)CCOC(=O)C(Cc1ccco1)Cc1cccc2ccccc12.O=C(O)C(=O)O (centres unmarked) | -62.8
Brc1ccc(CN2C3=NCCCN3c3ccccc32)cc1.Cl | -55.6
CCCNC(=O)CN(Cc1ccccc1F)S(=O)(=O)c1ccc(C)cc1 | 5.85
O=c1ccc(-c2n[nH]c(=S)n2-c2ccc(F)c(Cl)c2)n[nH]1 | 14.8
CC(C)(C)C(=O)Nc1scc(-c2ccc(-c3ccccc3)cc2)c1C(=O)O | 21.8
Cc1cccn2c(=O)c3cc(C(=O)NCc4ccco4)c(=N)n(C(C)C)c3nc12 | -84.9
CCOc1cc(/C=C2/C(=N)N3C(=NC2=O)SN=C3S(C)(=O)=O)ccc1OS(=O)(=O)c1ccccc1 | 17.3
COc1ccc(N(CC(=O)NCc2ccc(C)cc2)S(=O)(=O)c2c(C)[nH]c(=O)[nH]c2=O)cc1 | 16
COc1ccc(C2C(C(=O)Nc3cccnc3)=C(C)Nc3nc(-c4cccs4)nn32)cc1 (centres unmarked) | -2.21
COC(=O)C1CC(=O)N(c2ccc(C)cc2)C1 (centres unmarked) | 4.3
CCCCN(C)CCCNC(=O)c1cc(-c2cccs2)nc2ccccc12 | -80.8
Cc1c(C(=O)N2CCC3(CC2)CC(=O)c2ccccc2O3)cccc1[N+](=O)[O-] | -83.9

Structure (SMILES) | hERG current change (%, negative = inhibition) at 1uM [%]
CCN(CC(=O)Nc1ccc(OC(F)F)cc1)C1CCCCC1 | -61.6
Cn1cc(CN2CCC(n3nccc3NC(=O)c3ccccc3Cl)CC2)c2ccccc21 | -47.6
CCN(CC)CCCNC(=S)Nc1ccc(Br)cc1 | -8.09
Cc1ccc(-n2c(C)nnc2SCC(=O)N2CCc3ccccc3C2)cc1 | -19.6
CC(=O)NS(=O)(=O)c1ccc(NC(=O)C(Sc2ccccc2)c2ccccc2)cc1 (centres unmarked) | 7.09
CC1CCCCN1C(=O)CN1CCC(c2nc3ccc(Cl)cc3[nH]2)CC1 (centres unmarked) | 1.51
O=C(c1ccco1)N1C(=O)c2cccc3c(S(=O)(=O)N4CCCC4)ccc1c23 | 6.3
COc1ccc(NC(=O)NCCCCc2ccccc2)cc1 | 6.14
COCCC(=O)N1CCC(Oc2ccc(C(=O)N(C)CCCC3CCCC3)cc2)CC1 | -1.26
Cc1cc(C)cc(Nc2nc3c(S(=O)(=O)c4ccccc4)nnn3c3ccccc23)c1 | 11.3
O=[N+]([O-])c1ccc(-n2nncc2-c2ccc(Cl)cc2)cc1 | -60.4
COc1ccc(O)c(CN2CCC(n3nccc3NC(=O)C3CCCC3)CC2)c1 | -28.4
COc1cccc(NC(=O)Nc2cccc(C(=O)O)c2)c1 | 16.4
CN1CCN(Cc2c(O)ccc3occ(C(=O)c4ccccc4)c23)CC1 | -14.3
CN(C)S(=O)(=O)c1cccc(C(=O)N(Cc2ccc(F)cc2)Cc2ccco2)c1 | -14.6
CCOC(=O)C1(CCc2ccccc2)CCN(Cc2cnc(N(C)C)s2)CC1 | -86.4
COc1ccc(CCN(C)C2CCCN(S(=O)(=O)N(C)C)C2)cc1OC (centres unmarked) | 8.71
CC(C)(C)NCCOc1ccc2ccccc2c1 | 14.6
COc1ccc(NC(=O)CN2C(=O)C(C)SC(C)C2=O)cc1 (centres unmarked) | 6.14
COc1ccc(C(=O)N2CCN(CCCc3ccccc3)CC2)cc1OC.O=C(O)C(=O)O | -61.8
COc1cccc(-n2c(SCC(=O)Nc3nccs3)nnc2-c2ccoc2C)c1 | -84.6
Cl.NCCCCC(=O)O | 11.5
CCn1c(Cn2nnc(-c3ccccc3)n2)nnc1SCC(=O)Nc1ccc(C(C)=O)cc1 | 5.63

Structure (SMILES) | hERG current change (%, negative = inhibition) at 1uM [%]
O=C(CCn1c(=O)c2sccc2n(Cc2cc(=O)n3ccccc3n2)c1=O)NCc1ccco1 | -25.1
COc1cc(S(=O)(=O)N2CCN(C)CC2)ccc1Cl | 14.8
Cc1cccc(NC(=O)CN2CCN(CC(=O)NCc3ccc(Cl)cc3Cl)CC2)c1C | 4.8
COc1ccc(S(=O)(=O)NCC(c2cccnc2)N2CCN(Cc3ccccc3)CC2)cc1 (centres unmarked) | -26.7
O=C(CCCN1C(=O)/C(=C/c2ccc3c(c2)OCO3)SC1=S)Nc1cccc(C(=O)O)c1 | 9.71
CN(C)S(=O)(=O)c1ccc(C(=O)NCc2ccccn2)cc1 | 14.5
COc1cccc(-c2nc(OC(C)C)c3ccccc3n2)c1 | 7.09
COc1cc2c(c(OC)c1OC)-c1c(cc(OC)c(OC)c1OC)C[C@H](C)[C@H](C)C2 | -22.5
N=c1c(C(=O)NC2CCCC2)cc2c(=O)n3ccccc3nc2n1CCCN1CCOCC1 | -63.7
C/C=C/c1ccc(OCCCCNCc2ccco2)c(OC)c1.O=C(O)C(=O)O | -62.6
CN1CCCN(Cc2nc(-c3cccc(C(F)(F)F)c3)no2)CC1 | -15.4
Cc1cccc(NS(=O)(=O)c2ccc(C(=O)NCC(C)(C)N3CCOCC3)cc2)c1C | -6.55
O=C(Cc1ccccc1[N+](=O)[O-])NCCc1ccc(F)cc1 | 11.3
CCCCCCCNC(=O)C1(CC2CC(c3ccc(Cl)cc3)=NO2)CCN(C(=O)OC(C)(C)C)CC1 (centres unmarked) | 18.9
CCOc1ccc2nc(N3CCC(C(=O)N4CCN(c5ncccn5)CC4)CC3)sc2c1 | 4.83
CCCCCCCn1c(=N)n(CC(O)c2ccco2)c2ccccc21.Cl (centres unmarked) | -76.8
CCCn1c(=N)n(CCOc2ccc(OC)cc2)c2ccccc21 | -22
Cc1ccccc1OCC(=O)Nc1ccccc1N1CCC(C)CC1 | 18.9
OCC1(CCc2ccccc2)CCCN(C/C=C/c2ccccc2)C1 (centres unmarked) | -53.6
CC1(C)Cc2c(C#N)c(SCC(=O)c3ccccc3)nc(N3CCOCC3)c2CS1 | 13

From paper PMC4336329 (PLoS ONE, 2015)
